Results reported in PubChem BioAssay (NCATS).
Results filed as inconclusive are left out. Where a call stands in place of a potency, no number is given. Active and inactive are the calls of the source. Calls come from the whole dose curve; as a rule, active = well fitted curve in the direction sought with a large enough effect; inconclusive = small, poorly fitted or top-dose-only effect, or another doubt; inactive = no such curve, though single readings can be large; an effect the other way counts as inactive or inconclusive.

Columns and labels:
[1] = molecular target: Aldehyde dehydrogenase, mitochondrial (Homo sapiens) (UniProt P05091); assay: qHTS for Inhibitors of the Aldehyde Dehydrogenase Family (ALDH2) Primary screen (AID 2061308); note: nearly all actives have a fitted effect of over 55% in size
[2] = molecular target: Retinaldehyde dehydrogenase 3 (Homo sapiens) (UniProt P47895); assay: qHTS for Inhibitors of the Aldehyde Dehydrogenase Family (ALDH1A3) Primary screen (AID 2061315)

Row | SMILES | Potency [1] | Potency [2]
1 | O=C(Nc1ccc(S(=O)(=O)Nc2nccs2)cc1)c1cccc2ccccc12 | inactive | inactive
2 | O=C1N/C(=C\c2ccco2)C(=O)N1Cc1ccc(F)cc1 | inactive | inactive
3 | Cc1cccc(-n2cnc3cc(C(=O)N4CCCC(c5ccccc5)C4)ccc32)c1 (stereo not given) | inactive | inactive
4 | O=C(OCc1ccccc1)N1CCN(C(=O)[C@H](Cc2ccc(O[S+](=O)([O-])c3cccc4cnccc34)cc2)N[S+](=O)([O-])c2cccc3cnccc23)CC1 | inactive | inactive
5 | COc1ccc(S(=O)(=O)Nc2ccc(C)c(C)c2)cc1 | inactive | inactive
6 | Cc1nc(NC2CCCCC2)c2nc(-c3ccccc3)n(CCCN3CCCCC3C)c2n1 (stereo not given) | inactive | inactive
7 | Cc1cnc(-c2ccccc2CO)nc1NCc1ccc(-c2cccnc2)cc1 | inactive | inactive
8 | Oc1ccc(COC2CCCC2)c2cccnc12 | inactive | inactive
9 | O=C(Nc1ccccc1)C1CCN(c2ncc(-c3ccc4c(c3)OCCCO4)s2)CC1 | inactive | inactive
10 | CCCCCCNC(=O)Nc1nnc(-c2ccncc2)s1 | inactive | inactive
11 | Cn1nnnc1Sc1ncnc2scc(-c3ccc[nH]3)c12 | inactive | inactive
12 | CN(C)CCCNC(=O)c1ccc(-c2cnc3c(O)ccc(C(=O)O)c3c2)cc1 | inactive | inactive
13 | COc1ccc(NS(=O)(=O)c2ccc(C)cc2)c(C(=O)Nc2nc(-c3ccccc3)cs2)c1 | inactive | inactive
14 | O=C1CCCC2=C1C(c1[nH]ncc1Cl)N=C(Nc1nc3cc(F)ccc3o1)N2 (stereo not given) | inactive | inactive
15 | NCCCCNc1ncnc2ccc(-c3ccc4c(c3)OCO4)cc12 | inactive | inactive
